TDP1 cell noCPT – qHTS for Inhibitors of human tyrosyl-DNA phosphodiesterase 1 (TDP1): qHTS in cells in absence of CPT. Potency, µM (top dose mostly 46.2 µM), without a hit: top-dose activity change, negative = growth inhibition, most hits filed as inhibitors. 15% of 420,000 active. DT40 Tdp1-/- hTDP1 cells, no CPT, ATP luminescence, 48 h; further: on the % scale 0 is the no-effect control and ±100 the full control effect; nearly all actives have a fitted effect of over 55% in size
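Cells were dispensed at 400 per well, compounds added by pin tool, plates incubated ≥48 hr at 37 °C, then CellTiter-Glo added for 30 min at room temperature before luminescence reading. Line: DT40 Tdp1-/- complemented with hTDP1; camptothecin omitted.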
ClpP mod – qHTS Assay for Activators of ClpP | purified B. subtilis ClpP, FRET peptide cleavage, 20 min | 1.9% of 340,000 active | ATP-dependent Clp protease proteolytic subunit (Bacillus subtilis (strain 168)), P80244 | Potency, µM (top dose mostly 57.5 µM), without a hit: at the top dose activity change, negative = active; active means well fitted falling curve with a large enough effect; inconclusive means small, poorly fitted or top-dose-only effect; inactive means no such curve, though single readings can be large or run the other way; further: the source files actives as falling curves though it sought activators and does not explain the sign; nearly all actives have a fitted effect of over 65% in size
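Buffer: 100 mM Tris/HCl pH8, 100 mM KCl, 0.05% low protease BSA, 2.5% glycerol, 0.01% Tween-20. ClpP 10 microg/mL final; 20 min RT; delta FRET normalized to ADEP and DMSO controls.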
TDP1 inh – TDP1 (human) enzyme inhibition; Q9NUW8; recombinant TDP1, AlphaScreen DNA substrate cleavage; Potency, µM (series often up to 130 µM), for inactives: at the highest dose activity change, negative = inhibition, hits mostly inhibitors; 0.28% of 350,000 active; AID 485290; further: on the % scale 0 is the no-effect control and ±100 the full control effect; nearly all actives have a fitted effect of over 40% in size
Target sequence (Q9NUW8 whole entry, looked up): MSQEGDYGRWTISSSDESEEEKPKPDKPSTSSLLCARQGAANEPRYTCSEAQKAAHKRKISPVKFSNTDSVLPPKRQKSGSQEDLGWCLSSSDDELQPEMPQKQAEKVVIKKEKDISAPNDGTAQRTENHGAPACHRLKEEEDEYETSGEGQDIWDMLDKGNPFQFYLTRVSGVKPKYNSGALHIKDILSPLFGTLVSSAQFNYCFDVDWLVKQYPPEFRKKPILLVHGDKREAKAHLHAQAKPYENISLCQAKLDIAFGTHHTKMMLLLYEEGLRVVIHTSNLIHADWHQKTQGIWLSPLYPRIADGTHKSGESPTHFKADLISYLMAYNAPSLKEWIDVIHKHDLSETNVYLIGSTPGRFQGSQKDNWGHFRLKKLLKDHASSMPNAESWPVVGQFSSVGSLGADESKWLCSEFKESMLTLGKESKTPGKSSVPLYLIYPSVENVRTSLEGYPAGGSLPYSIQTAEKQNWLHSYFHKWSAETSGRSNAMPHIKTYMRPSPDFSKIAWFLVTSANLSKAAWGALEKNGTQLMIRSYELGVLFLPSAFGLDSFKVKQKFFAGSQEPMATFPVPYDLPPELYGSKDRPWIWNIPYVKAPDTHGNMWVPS
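Steps: enzyme plus compound, 15 min RT; add biotin/phosphotyrosine-FITC oligonucleotide (15 nM final), react 5 min; add donor/acceptor beads (10 ug/ml final), 10 min; read AlphaScreen. Tdp1 at 1 nM final.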
DT40 TDP1 CPT – DT40-hTDP1 cell growth loss with CPT; chicken DT40 Tdp1-/-;hTDP1 cells + 20 nM CPT, ATP luminescence, 48 h; Potency, µM (highest dose often 46.2 µM), for inactives: at the highest dose activity change, negative = growth inhibition, usual class: inhibitors; 12% of 420,000 active; AID 686979; further: on the % scale 0 is the no-effect control and ±100 the full control effect; nearly all actives have a fitted effect of over 55% in size
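Chicken DT40 Tdp1-/- cells complemented with human TDP1, 400 cells/well, exposed to compounds plus 20 nM camptothecin for at least 48 h at 37 C; viability read as ATP content by CellTiter-Glo luminescence.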
* = called active by the depositor; ? = inconclusive; nt = no result shown; [ ] = remark or other dose. Compounds with a hit are over-represented: about 17% of the library has one in this group of screens. Unless noted, the call rests on the fitted dose curve; in most records, active means well fitted curve in the direction sought with a large enough effect; inconclusive means small, poorly fitted or top-dose-only effect, or another doubt; inactive means no such curve, though single readings can be large; an effect the other way counts as inactive or inconclusive. Potency means the concentration at half of the fitted maximal effect.

SMILES	TDP1 cell noCPT	ClpP mod	TDP1 inh	DT40 TDP1 CPT
COc1ccc(C)cc1NC(=O)c1cc2c(=O)n3cccc(C)c3nc2s1	-3%	-2%	-1%	2%
CCOc1ccc(-c2nnc(-c3ccccc3)n2-c2ccccc2)cc1	10µM*	-4%	0%	?
CC(C)(C)c1nnc(NC(=O)NS(=O)(=O)c2ccccc2)s1	-6%	20µM*	-1%	2%
Cc1ccc(N(Cc2ccccc2)C(=O)c2ccc(S(=O)(=O)N3CCOCC3)cc2)cc1	18µM*	-1%	2%	?
Cc1nn(Cc2ccccc2Cl)c(Cl)c1C(=O)NCCc1ccccc1	?	0%	3%	?
CCN(CC)CCCN(Cc1cc2cc3c(cc2[nH]c1=O)OCCO3)C(=O)Nc1ccccc1	?	20µM*	-3%	?
O=C(Nc1cnccn1)Nc1cccc(Cl)c1Cl	-12%	nt	5%	-6%
COC(=O)C1=CN(CCOC23CC4CC(CC(C4)C2)C3)C=C(C(=O)OC)C1c1ccsc1	12µM*	-1%	nt	?
Cc1ccc(Cn2c(C3CCCN3c3nc(C)cs3)nc3cc(C(F)(F)F)ccc32)cc1 (centres undefined)	21µM*	2%	nt	?
Cc1cc(C)c2nc(N(CCCN(C)C)C(=O)c3ccc(S(=O)(=O)N4CC(C)OC(C)C4)cc3)sc2c1 (centres undefined)	21µM*	2%	0%	16µM*
COC(=O)c1ccc(CSc2nnc3ccc4ccccc4n23)cc1	?	1%	1%	?
CC1=C(C(=O)OC2CCCCC2)C(c2ccc(C)o2)C2=C(CC(C)(C)CC2=O)N1 (centres undefined)	?	-2%	3%	18µM*
CCCCCCCC(=O)NNC(=O)c1c(O)c2ccccc2n(CCC)c1=O	23µM*	nt	10%	?
O=C(O)COc1nn(Cc2ccccc2)c2ccccc12	-17%	nt	nt	2%
COc1cc(CCCN2C(=O)C(=O)NC[C@@H]2C(C)O)cc(OC)c1OC (some centres undefined)	-4%	1%	2%	1%
CCCOc1ccc(-c2cccc(NS(=O)(=O)c3ccc(CC)cc3)c2)nn1	18µM*	-1%	3%	16µM*
Cc1ccccc1Cn1c(C(=O)OC(C)C)cc2c1ccn2C	?	-25%	10%	?
COCCNc1nc(-c2ccc(N(C)C)cc2)nc2ccccc12	21µM*	nt	nt	?
O=C(Oc1ccccc1)c1ccc2c(c1)C(=O)N(Cc1ccncc1)C2=O	?	nt	3%	-11%
C=C(C)COc1ccc(-c2[nH]ncc2-c2ccccc2)c(O)c1	21µM*	-12%	8%	16µM*
O=C(Nc1ccccc1)Nc1nc(-c2ccc(F)cc2)cs1	4.1µM*	2%	-4%	4.1µM*
COc1cccc(CN(C)Cc2cc(=O)oc3c(C)c(C)ccc23)c1	?	-1%	nt	13µM*
O=C(Cn1c(=O)nc(-c2ccccc2)c2cc(Cl)ccc21)N1CCN(c2ccc(F)cc2)CC1	-13%	-3%	6%	16%
CC(C)CC1Nc2ncnc(N3CCCCC3)c2N(Cc2ccccc2)C1=O (centres undefined)	18µM*	-3%	nt	26µM*
CCOc1ccc(CN2CCN(c3ncnc4scc(-c5ccccc5)c34)CC2)cc1	8.2µM*	1%	nt	?
SMILES	TDP1 cell noCPT	ClpP mod	TDP1 inh	DT40 TDP1 CPT
CCOc1ccc(NC(=O)CN(C)C(=O)CCCOc2ccc(Cl)c(C)c2)cc1OCC	23µM*	2%	0%	15µM*
COc1ccc(C2C(C#N)=C(N)Oc3c2ccc2cccnc32)cc1OC (centres undefined)	2.6µM*	nt	8%	3.3µM*
O=C(Nc1ccc(F)c(Cl)c1)c1cc(C2CCCCN2C(=O)c2ccc3c(c2)CCO3)on1 (centres undefined)	21µM*	-10%	nt	16µM*
O=C(NCc1ccccc1)c1nc(S(=O)(=O)Cc2ccc(F)cc2)ncc1Cl	1.5µM*	-8%	7%	1.3µM*
N=c1n(CCO)c2ccccc2n1Cc1ccc(Cl)cc1	16µM*	0%	5%	26µM*
COc1ccc(CNc2nc3ccc(C)cc3s2)c(OC)c1OC	?	-1%	nt	?
O=C(CN1C=NS(=O)(=O)c2ccc(C(F)(F)F)cc21)Nc1cccc(C(F)(F)F)c1	5%	43%	3%	-8%
COc1ccc([N+](=O)[O-])cc1NS(=O)(=O)c1ccc(C)cc1	?	0%	4%	-17%
COc1ccc(-c2nnc(SCC(=O)N(C)Cc3ccccc3)o2)cc1OC	?	-3%	11%	?
COc1ccccc1NC(=O)C1CCN(S(=O)(=O)c2ccc3c(c2)oc(=O)n3C)CC1	?	-21%	6%	-15%
O=C(O)C1(O)CC(O)C(O)C(O)C1 (centres undefined)	-4%	nt	-4%[56.1 µM]	4%
CCOc1ccc(S(=O)(=O)Nc2ccccn2)c2ccccc12	-5%	35µM*	3%	-2%
c1ccc2c(c1)CCN(c1ncnc3c1[nH]c1ccccc13)C2	4.6µM*	20µM*	5%	4.6µM*
CC(=O)c1ccc(N2CCN(S(=O)(=O)c3cc(-c4cc(C)no4)ccc3C(C)C)CC2)cc1	?	-17%	1%	?
O=c1c(Br)c(N2CCCCC2)cnn1-c1ccccc1	1%	nt	-3%	2%
Cc1cccc(C(=O)NCC2Cc3cc(F)cc(-c4cnccn4)c3O2)n1 (centres undefined)	?	nt	nt	3%[9.04 µM]
CCc1nc2ccc(C(=O)NCCOc3ccc(OC)cc3)cn2c1N(C)Cc1nccn1C	-14%	0%	nt	-28%
O=C(c1ccc(CS(=O)Cc2ccc(Cl)cc2)o1)N1CCN(c2ccccn2)CC1 (centres undefined)	?	-3%	6%	?
